Experimental data: the supplement of paper PMC4723716
± gives the uncertainty stated by the source. The full ranking holds about 9,900 compounds; the median of “viability index relative to DMSO control” is about 1, and the lowest 2% start at about 0.85. The entries come from a sample that favours the lowest values as a whole.

Test system: Plasmodium falciparum NF54 stage V gametocytes
Experiment: viability index relative to DMSO control (fraction); higher = less gametocyte killing
Conditions: 2.5 µM, incubation time: 72 h
Summary of the method: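 P. falciparum NF54 stage V gametocytes in serum-free screening medium (0.75% gametocytemia, 1.25% hematocrit, 10 µl) were incubated with compound at 2.5 µM in 1,536-well plates for 72 hr at 37°C under low oxygen. Then 3 µl of 2.5 µM MitoTracker Red CMXRos plus 0.13% saponin was added for one to two hours. One field per well was imaged, 20–70 µm2 red particles were counted, and the viability index was the count divided by the plate mean of DMSO wells.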

[1] = library set: Broad Institute DOS
[2] = library set: Broad Institute Blood Stage

SMILES	viability index [1]	viability index [2]
N#C[C@@H]1[C@@H](c2ccc(C#CC3(O)CCCC3)cc2)[C@@H](CO)N1C(=O)C1CCCCC1	1.11 ± 0.019	–
COc1ccc2c3c([C@H](CO)N(Cc4ccc5OCOc5c4)C[C@]33CN(C3)C(=O)c3ccc4OCOc4c3)n(C)c2c1	–	0.435 ± 0.088
Cc1noc(C)c1S(=O)(=O)N(C)C[C@@H]1OCc2cn(nn2)CCCC(=O)N([C@@H](C)CO)C[C@H]1C	1.03 ± 0.014	–
COc1ccc(CN(C)C[C@@H]2Oc3ccc(NC(=O)Nc4ccc5c(c4)OCO5)cc3CC(=O)N([C@H](C)CO)C[C@@H]2C)cc1	0.983 ± 0.077	–
COc1cccc(C#Cc2ccc([C@H]3[C@@H](CO)N4C(=O)CN(C(=O)c5ccccc5)C[C@H]34)cc2)c1	–	0.754 ± 0.074
COc1ccc2c3c([C@@H](CO)N(C[C@]33CCN(CC4CCCC4)CC3)C(=O)C3CCC3)n(C)c2c1	1.1 ± 0.042	–
C/C=C/c1ccc([C@@H]2[C@@H](CO)N3C(=O)CN(S(=O)(=O)c4ccccc4)C[C@H]23)cc1	1.11 ± 0.026	–
C[C@@H]1C/C=C/C[C@@H](c2cccc(Cl)c2)NC(=O)[C@@H](Cc2ccccc2)N(C)C(=O)c2ccccc2O1.C[C@@H]1C/C=C\C[C@@H](c2cccc(Cl)c2)NC(=O)[C@@H](Cc2ccccc2)N(C)C(=O)c2ccccc2O1	0.812 ± 0.044	–
OC[C@H]1[C@@H](c2ccc(C3=CCCC3)cc2)[C@@H]2CN(Cc3ccncc3)CCCCN12	0.845 ± 0.14	–
CN1C(=O)c2cc(NC(=O)c3cnccn3)ccc2OC[C@@H]2O[C@H](CC(=O)N[C@@H]3CCN(Cc4ccccc4)C3)CC[C@H]21	1.05 ± 0.031	–
COc1ccc(NC(=O)N2CCCCN3[C@H](C2)[C@@H](c2ccc(-c4ccccc4F)cc2)[C@@H]3CO)cc1	0.981 ± 0.042	–
O=C(C1CCCCC1)N1[C@H](CO)[C@@H](c2ccccc2)C12CN(Cc1cccc(Cl)c1)C2	–	0.748 ± 0.048
C[C@@H]1CN([C@H](C)CO)C(=O)c2ccccc2-c2ccccc2CO[C@@H]1CN(C)C(=O)Nc1cccc(Cl)c1Cl	0.894 ± 0.05	–
O=C(Cc1cccnc1)N1CC(=O)N2[C@H](CO)[C@@H](c3ccc(C#CC4CCCCC4)cc3)[C@H]2C1	1.04 ± 0.06	–
C[C@@H]1CN([C@@H](C)CO)C(=O)c2cc(NS(=O)(=O)c3cccs3)ccc2O[C@@H](C)CCCCO[C@H]1CN(C)C(=O)c1ccncc1	1.07 ± 0.045	–
COc1ccccc1CN1CC[C@@H]2[C@H]1c1cc(C3=CCCCC3)ccc1N[C@@H]2CO	0.8126 ± 0.0046	–
CC(C)CC#Cc1ccc([C@@H]2[C@@H](CO)N3CCCCN(C(=O)Nc4ccccc4)C[C@@H]23)cc1	1 ± 0.15	–
C[C@@H](NC(=O)[C@@H]1[C@@H](CO)[C@@H]2Cn3c(ccc(-c4ccccc4)c3=O)[C@@H]2N1C)c1ccccc1	1.05 ± 0.015	–
C[C@@H]1CN([C@@H](C)CO)C(=O)c2cc(C#Cc3ccccc3)cnc2O[C@H]1CN(C)C(=O)c1ccccc1	1 ± 0.091	–
Cc1ccc(S(=O)(=O)Nc2ccc3c(c2)C(=O)N([C@@H](C)CO)C[C@@H](C)[C@@H](CN(C)S(=O)(=O)c2cccs2)OCCCC[C@@H](C)O3)cc1	1.13 ± 0.23	–
C/C=C/c1ccc2c(c1)[C@@H]1[C@@H](CCN1C(=O)C1CCCC1)[C@H](CO)N2	1.06 ± 0.045	–
OC[C@@H]1[C@H](c2ccc(-c3cccnc3)cc2)[C@@H]2CN(Cc3ccccn3)CCCCN12	1.04 ± 0.06	–
COc1ccc2c3c([C@H](CO)N(C[C@]33CCN(CC3)C(=O)c3ccc4OCOc4c3)C(=O)Nc3ccc(F)cc3)n(C)c2c1	0.846 ± 0.055	–
CO[C@@H]1CN(C)C(=O)c2cc(NC(=O)Nc3cccc(Cl)c3)ccc2OC[C@@H](C)N(C(=O)Nc2c(C)noc2C)C[C@H]1C	1.052 ± 0.0092	–
C/C=C/c1ccc([C@H]2[C@@H](CO)N3C(=O)CN(S(=O)(=O)c4ccccc4)C[C@H]23)cc1	0.975 ± 0.12	–

SMILES	viability index [1]	viability index [2]
COc1cccc(S(=O)(=O)N2CCCCN3[C@@H](CO)[C@@H](c4ccc(C#CCC(C)C)cc4)[C@@H]3C2)c1	0.393 ± 0.021	–
NCC[C@H]1CC[C@@H](NC(=O)Cc2ccncc2)[C@H](CO)O1	1.091 ± 0.0072	–
C[C@@H]1CN([C@@H](C)CO)C(=O)c2cccc(NC(=O)NC3CCCCC3)c2O[C@@H]1CN(C)Cc1ccc(C(F)(F)F)cc1	0.813 ± 0.08	–
COc1ccc2c3c([C@H](CO)N(Cc4ccncc4)C[C@]33CN(C3)C(=O)C3CCCCC3)n(C)c2c1	1.03 ± 0.079	–
C[C@@H]1CN([C@@H](C)CO)C(=O)c2ccccc2-c2ccccc2CO[C@H]1CN(C)C(=O)c1cc(Cl)cc(Cl)c1	0.937 ± 0.19	–
O=C(Nc1ccc(F)cc1)N1CC(=O)N2[C@@H](CO)[C@H](c3ccc(C#Cc4cccnc4)cc3)[C@@H]2C1	1.11 ± 0.058	–
C[C@H]1CN([C@@H](C)CO)C(=O)c2cccc(NC(=O)c3cnccn3)c2O[C@H]1CN(C)C(=O)NC1CCCCC1	1.01 ± 0.033	–
C/C=C/c1ccc([C@H]2[C@H]3CNC[C@@H]2N3S(=O)(=O)Cc2ccccc2)cc1	1.06 ± 0.047	–
CO[C@@H]1CN(C)C(=O)c2ccc(NC(=O)NC(C)C)cc2OC[C@@H](C)N(Cc2ccc(-c3ccccn3)cc2)C[C@H]1C	1.03 ± 0.023	–
COc1ccc(NC(=O)N2C[C@@H]3[C@H](c4ccccc42)[C@H](CO)N3Cc2ccccn2)cc1	0.993 ± 0.11	–
CO[C@H]1CC[C@@H]2CCOc3c(C#N)cccc3C(=O)N(C)C[C@@H](OC)[C@@H](C)C(=O)N(C)C[C@@H]1O2	1 ± 0.023	–
CN(C[C@H]1N[C@@H](CO)[C@H]1c1ccc(-c2ccc(F)cc2)cc1)C(=O)C1CCC1	0.971 ± 0.025	–
COc1ccc2c3c([nH]c2c1)[C@H](CO)N(C[C@]31CCN(CC1)C(=O)Nc1ccc(F)cc1F)C(C)=O	0.748 ± 0.035	–
COc1ccc(S(=O)(=O)N(C)C[C@H]2OCCCC[C@@H](C)Oc3ccc(NC(=O)Cc4ccccc4)cc3C(=O)N([C@@H](C)CO)C[C@H]2C)cc1	0.773 ± 0.061	–
Cc1ccccc1S(=O)(=O)N1C[C@@H]2N[C@H](C1)[C@H]2c1ccc(-c2cccc(C#N)c2)cc1	1.03 ± 0.033	–
C[C@H](CO)N1C[C@H](C)[C@H](CN(C)Cc2ccc3c(c2)OCO3)Oc2ncc(-c3cccc(C(F)(F)F)c3)cc2C1=O	0.976 ± 0.025	–
COc1ccccc1NC(=O)N1C[C@@H]2N[C@H](C1)[C@H]2c1ccc(/C=C/c2ccccc2)cc1	0.976 ± 0.048	–
O=C(C1CCC1)N1C[C@@H]2N[C@H](C1)[C@@H]2c1ccc(-c2cncnc2)cc1	1.115 ± 0.0039	–
C[C@H](CO)N1C[C@H](C)[C@H](CN(C)C(=O)Nc2ccc(C(F)(F)F)cc2)Oc2c(NC(=O)c3ccc(-c4nccs4)cc3)cccc2C1=O	1.04 ± 0.021	–
COc1ccccc1NC(=O)N1C[C@@H]2N[C@H](C1)[C@@H]2c1ccc(/C=C/c2ccccc2)cc1	0.571 ± 0.027	–
COc1ccc(S(=O)(=O)Nc2ccc3c(c2)C(=O)N([C@@H](C)CO)C[C@H](C)[C@H](CN(C)S(=O)(=O)c2ccc(Cl)cc2)OCCCC[C@@H](C)O3)cc1	0.953 ± 0.064	–
N#C[C@@H]1[C@@H](c2ccccc2C2=CCCCC2)[C@H](CO)N1S(=O)(=O)c1ccccc1	1.05 ± 0.1	–
Cc1ccccc1S(=O)(=O)N1C[C@@H]2N[C@H](C1)[C@@H]2c1ccc(-c2cccc(C#N)c2)cc1	0.903 ± 0.018	–
C/C=C/c1ccc2n(c1=O)C[C@H]1[C@H](CO)[C@@H](C(=O)Nc3nccs3)N(Cc3cc(F)ccc3F)[C@@H]21.C/C=C\c1ccc2n(c1=O)C[C@H]1[C@H](CO)[C@@H](C(=O)Nc3nccs3)N(Cc3cc(F)ccc3F)[C@@H]21	1.07 ± 0.056	–
COc1ccc(C#Cc2cccc(-c3nc(C(=O)N4CCN(Cc5ccccc5)CC4)cc4c3[C@H](CCO)N(S(=O)C(C)(C)C)C4)c2)cc1OC (stereo partly drawn)	1.04 ± 0.11	–

SMILES	viability index [1]	viability index [2]
C/C=C/c1ccc2n(c1=O)C[C@@H]1N[C@H]2[C@H](C(=O)NC2CCCC2)[C@H]1CO.C/C=C\c1ccc2n(c1=O)C[C@@H]1N[C@H]2[C@H](C(=O)NC2CCCC2)[C@H]1CO	1.04 ± 0.018	–
Cc1ccccc1-c1ccc([C@H]2[C@H](CO)N3CCCCN(S(=O)(=O)Cc4ccccc4)C[C@@H]23)cc1	0.924 ± 0.034	–
C/C=C/c1ccc([C@H]2[C@@H](CO)N3CCCCN(S(=O)(=O)c4ccc(OC)cc4)C[C@@H]23)cc1	0.972 ± 0.078	–
C[C@H]1CN([C@@H](C)CO)C(=O)c2ccccc2-c2ccccc2CO[C@@H]1CN(C)C(=O)[C@@H]1CCCN1C	0.946 ± 0.043	–
N#C[C@H]1N[C@H](CO)[C@@H]1c1ccc(C#Cc2ccccc2F)cc1	1.07 ± 0.076	–
CCCNC(=O)N1[C@H](CO)[C@H](c2ccc(C#Cc3cccc(F)c3)cc2)[C@@H]1C#N	1.09 ± 0.027	–
Cc1cccc(S(=O)(=O)N2CC[C@@H]3[C@@H](CO)Nc4ccc(-c5ccccc5F)cc4[C@@H]32)c1	1.18 ± 0.029	–
COc1ccc2c3c([C@@H](CO)N(C)C[C@]33CCN(CC3)C(=O)c3ccc4OCOc4c3)n(C)c2c1	0.9516 ± 0.0011	–
COc1ccc(S(=O)(=O)N(C)C[C@H]2OCCCC[C@H](C)Oc3ccc(NC(=O)Cc4ccccc4)cc3C(=O)N([C@H](C)CO)C[C@H]2C)cc1	0.9061 ± 0.001	–
C[C@@H]1CN([C@@H](C)CO)C(=O)c2cc(C#Cc3ccccc3)cnc2O[C@@H]1CN(C)C(=O)c1ccccc1	1.08 ± 0.028	–
CCCC#Cc1cnc2c(c1)C(=O)N([C@H](C)CO)C[C@@H](C)[C@H](CN(C)C(=O)Nc1cc(F)ccc1F)O2	0.822 ± 0.058	–
N#Cc1ccc(-c2ccc([C@@H]3[C@@H]4CN(S(=O)(=O)Cc5ccccc5)C[C@H]3N4)cc2)cc1	0.976 ± 0.037	–
Cc1ccccc1-c1ccc([C@@H]2[C@@H]3CN(Cc4cocn4)C[C@H]2N3)cc1	0.949 ± 0.05	–
COc1ccccc1C#Cc1ccc([C@@H]2[C@H](C#N)N(C(=O)C3CCC3)[C@H]2CO)cc1	1.03 ± 0.09	–
CCCN(C)C[C@@H]1Oc2cc(/C=C/c3ccccc3)ccc2S(=O)(=O)N([C@@H](C)CO)C[C@H]1C	1.102 ± 0.0059	–
N#C[C@@H]1N[C@H](CO)[C@H]1c1ccc(-c2cccc(F)c2)cc1	1.18 ± 0.088	–
Cc1ccc(S(=O)(=O)N(C)C[C@@H]2Oc3cc(C#CC4CCCC4)ccc3S(=O)(=O)N([C@H](C)CO)C[C@H]2C)cc1	0.766 ± 0.091	–
COc1ccc2c3c([C@@H](CO)N(C[C@]33CCN(CC3)C(=O)Nc3cccc(F)c3)C(=O)C3CC3)n(C)c2c1	–	0.807 ± 0.036
C[C@@H]1CN([C@@H](C)CO)C(=O)c2cccc(NC(=O)Nc3ccccc3)c2O[C@@H]1CN(C)C(=O)Nc1ccc(F)cc1	–	0.727 ± 0.041
CN(C[C@H]1[C@@H](c2ccc(C3=CCCC3)cc2)[C@@H](CO)N1CCC(F)(F)F)S(C)(=O)=O	1.02 ± 0.046	–
COc1cccc(CN2C[C@@]3(C2)CN([C@@H](CO)c2[nH]c4cc(OC)ccc4c32)C(=O)C2CC2)c1	0.956 ± 0.11	–
COc1ccccc1-c1ccc2c(c1)[C@@H]1[C@@H](CCN1S(=O)(=O)c1ccc(C)cc1)[C@H](CO)N2	0.836 ± 0.028	–
COc1ccc(CN(C)C[C@@H]2OCc3cnnn3CCCC(=O)N([C@@H](C)CO)C[C@@H]2C)cc1	1.012 ± 0.0093	–
COC(=O)C[C@H]1CC[C@@H]2[C@@H](COc3ccc(NC(=O)Nc4c(C)noc4C)cc3C(=O)N2C)O1	0.983 ± 0.14	–
O=C(CN1CCOCC1)N1[C@H](CO)[C@H]2c3ccccc3NC[C@H]21	1 ± 0.088	–
